The supplement of paper PMC10849652
About 7,900 targets were measured; listed, in parts, are those with a hit and a random draw of the rest. About 0.6% of all pairs of compound and target were hits. A number with no mark means an inactive call.

Columns and labels:
Assay in all cases: log2 fold change, soluble protein after heating vs DMSO (PISA); higher = thermal stabilisation; K562 cells, 10 uM, 30 min; active = over 0.2 and 3.5 SD of the protein, either way, in both replicates (recomputed)
bafetinib = compound: Cc1ccc(NC(=O)c2ccc(CN3CC[C@H](N(C)C)C3)c(C(F)(F)F)c2)cc1Nc1nccc(-c2cncnc2)n1 [bafetinib]
How it was run: (§1)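 For each measurement, 10 μM compound was applied for 30 min to K562 cells at 2×10^6 cells/mL. Aliquots were heated for 3 min across 48°C-58°C, pooled, and extracted in PBS with 0.5% NP-40 at 4°C; the supernatant after 21,000xg for 90 min was soluble protein. This was quantified by TMTpro 16plex LC-MS/MS with channel sums equalised, and thermal stability was reported relative to control samples from duplicates, on a log2 fold-change scale.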

[1] = compound: Cc1cccc(CC(=O)N2CCc3c2ccc(-c2cn(C)c4ncnc(N)c24)c3F)n1
How it was run: as §1

dasatinib = compound: Cc1nc(Nc2ncc(C(=O)Nc3c(C)cccc3Cl)s2)cc(N2CCN(CCO)CC2)n1 [dasatinib]
How it was run: as §1

[2] = compound: Cn1cc(-c2ccc3c(c2)CCN3C(=O)Cc2cccc(C(F)(F)F)c2)c2c(N)ncnc21
How it was run: as §1

[3] = compound: Cn1cc(-c2ccc3nnc(C(F)(F)c4ccc5ncccc5c4)n3n2)cn1
How it was run: as §1

mubritinib = compound: FC(F)(F)c1ccc(/C=C/c2nc(COc3ccc(CCCCn4ccnn4)cc3)co2)cc1 [mubritinib]
How it was run: as §1

[4] = compound: NC(=O)Nc1cc(-c2cccc(F)c2)sc1C(=O)N[C@H]1CCCNC1
How it was run: as §1

[5] = compound: NC1(c2ccc(-c3nc4ccn5c(=O)[nH]nc5c4cc3-c3ccccc3)cc2)CCC1
How it was run: as §1

entinostat = compound: Nc1ccccc1NC(=O)c1ccc(CNC(=O)OCc2cccnc2)cc1 [entinostat]
How it was run: as §1

vorinostat = compound: O=C(CCCCCCC(=O)Nc1ccccc1)NO [vorinostat]
How it was run: as §1

citarinostat = compound: O=C(CCCCCCNC(=O)c1cnc(N(c2ccccc2)c2ccccc2Cl)nc1)NO [citarinostat]
How it was run: as §1

silmitasertib = compound: O=C(O)c1ccc2c(c1)nc(Nc1cccc(Cl)c1)c1ccncc12 [silmitasertib]
How it was run: as §1

[6] = compound: O=C1NC(=O)C(c2cnc3ccccn23)=C1c1cn2c3c(cc(F)cc13)CN(C(=O)N1CCCCC1)CC2
How it was run: as §1

[7] = compound: c1cc(OCCN2CCCCC2)cc(-c2n[nH]c3ccc(-c4nnc[nH]4)cc23)c1
How it was run: as §1

nilotinib = compound: Cc1cn(-c2cc(NC(=O)c3ccc(C)c(Nc4nccc(-c5cccnc5)n4)c3)cc(C(F)(F)F)c2)cn1 [nilotinib]
How it was run: as §1

[8] = compound: Cc1nc(Nc2n[nH]c3c2CN(C(=O)N[C@H](CN(C)C)c2ccccc2)C3(C)C)c2sccc2n1
How it was run: as §1

[9] = compound: Cc1ncc(-c2ccnc(Nc3ccc(S(C)(=O)=O)cc3)n2)n1C(C)C
How it was run: as §1

tipifarnib = compound: Cn1cncc1[C@@](N)(c1ccc(Cl)cc1)c1ccc2c(c1)c(-c1cccc(Cl)c1)cc(=O)n2C [tipifarnib]
How it was run: as §1

[10] = compound: NC(=O)c1cnc(N[C@@H]2CCCC[C@@H]2N)nc1Nc1cccc(-n2nccn2)c1
How it was run: as §1

[11] = compound: NCC(=O)Nc1ccc(-n2nc(C(F)(F)F)cc2-c2ccc3c(ccc4ccccc43)c2)cc1
How it was run: as §1

UniProt Q6P3W2, sequence (Q6P3W2 whole entry, looked up): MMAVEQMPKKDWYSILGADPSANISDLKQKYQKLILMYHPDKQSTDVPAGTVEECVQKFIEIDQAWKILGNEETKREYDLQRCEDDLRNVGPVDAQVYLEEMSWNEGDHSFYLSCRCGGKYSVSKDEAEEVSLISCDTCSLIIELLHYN
UniProt Q8NF50, sequence (Q8NF50 whole entry, looked up): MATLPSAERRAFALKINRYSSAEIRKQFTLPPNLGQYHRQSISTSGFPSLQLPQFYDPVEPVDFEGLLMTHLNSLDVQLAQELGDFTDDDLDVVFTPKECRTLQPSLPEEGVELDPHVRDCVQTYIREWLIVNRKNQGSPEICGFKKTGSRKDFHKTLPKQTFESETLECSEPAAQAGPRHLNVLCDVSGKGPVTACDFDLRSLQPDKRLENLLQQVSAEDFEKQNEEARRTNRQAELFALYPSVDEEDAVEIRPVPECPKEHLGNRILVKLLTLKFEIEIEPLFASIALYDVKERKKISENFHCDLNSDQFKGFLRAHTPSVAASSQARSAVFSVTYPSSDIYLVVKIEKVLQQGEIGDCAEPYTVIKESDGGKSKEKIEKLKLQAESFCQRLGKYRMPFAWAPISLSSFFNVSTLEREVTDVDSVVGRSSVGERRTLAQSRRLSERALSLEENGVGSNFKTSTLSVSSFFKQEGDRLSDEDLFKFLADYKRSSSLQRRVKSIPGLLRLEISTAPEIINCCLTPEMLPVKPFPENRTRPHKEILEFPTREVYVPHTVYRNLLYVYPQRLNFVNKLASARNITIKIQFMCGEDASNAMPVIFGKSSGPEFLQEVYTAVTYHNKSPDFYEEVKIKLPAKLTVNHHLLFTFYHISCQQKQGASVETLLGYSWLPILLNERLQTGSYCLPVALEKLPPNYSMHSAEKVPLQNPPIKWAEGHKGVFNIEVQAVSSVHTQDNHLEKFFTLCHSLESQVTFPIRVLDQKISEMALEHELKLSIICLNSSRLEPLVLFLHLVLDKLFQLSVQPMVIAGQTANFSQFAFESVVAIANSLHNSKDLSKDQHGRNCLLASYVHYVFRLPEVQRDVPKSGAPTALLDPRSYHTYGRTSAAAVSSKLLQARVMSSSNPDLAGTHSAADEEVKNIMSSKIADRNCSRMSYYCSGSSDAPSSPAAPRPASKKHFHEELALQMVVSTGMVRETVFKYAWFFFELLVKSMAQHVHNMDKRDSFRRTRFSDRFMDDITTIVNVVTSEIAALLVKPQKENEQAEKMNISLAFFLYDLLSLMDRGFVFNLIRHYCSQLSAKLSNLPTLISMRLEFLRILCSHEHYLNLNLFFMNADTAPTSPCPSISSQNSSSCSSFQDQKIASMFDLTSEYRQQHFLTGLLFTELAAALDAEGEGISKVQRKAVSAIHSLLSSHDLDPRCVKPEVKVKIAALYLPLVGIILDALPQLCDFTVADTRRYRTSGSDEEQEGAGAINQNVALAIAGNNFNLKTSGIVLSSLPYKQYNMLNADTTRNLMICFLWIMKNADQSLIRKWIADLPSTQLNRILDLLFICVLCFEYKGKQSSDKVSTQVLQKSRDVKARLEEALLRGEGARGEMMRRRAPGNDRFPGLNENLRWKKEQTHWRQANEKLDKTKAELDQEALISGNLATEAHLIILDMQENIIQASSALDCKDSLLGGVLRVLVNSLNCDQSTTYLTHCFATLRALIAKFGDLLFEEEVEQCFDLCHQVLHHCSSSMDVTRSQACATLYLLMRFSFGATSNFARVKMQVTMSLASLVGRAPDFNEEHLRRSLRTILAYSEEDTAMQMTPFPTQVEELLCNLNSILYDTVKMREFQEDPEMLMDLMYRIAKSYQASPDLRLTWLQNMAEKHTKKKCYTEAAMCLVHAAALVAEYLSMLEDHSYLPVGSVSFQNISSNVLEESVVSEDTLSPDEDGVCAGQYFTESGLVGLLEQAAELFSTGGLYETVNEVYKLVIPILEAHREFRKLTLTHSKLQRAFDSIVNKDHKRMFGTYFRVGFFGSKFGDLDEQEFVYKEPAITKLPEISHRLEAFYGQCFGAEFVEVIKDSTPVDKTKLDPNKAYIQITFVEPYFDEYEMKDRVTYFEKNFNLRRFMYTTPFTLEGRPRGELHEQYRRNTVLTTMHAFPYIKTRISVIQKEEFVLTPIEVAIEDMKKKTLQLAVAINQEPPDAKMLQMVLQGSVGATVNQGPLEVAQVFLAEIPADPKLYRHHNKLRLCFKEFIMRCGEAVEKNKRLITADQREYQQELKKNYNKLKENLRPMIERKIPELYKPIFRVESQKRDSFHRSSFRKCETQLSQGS
UniProt Q3B7T1, sequence (Q3B7T1 whole entry, looked up): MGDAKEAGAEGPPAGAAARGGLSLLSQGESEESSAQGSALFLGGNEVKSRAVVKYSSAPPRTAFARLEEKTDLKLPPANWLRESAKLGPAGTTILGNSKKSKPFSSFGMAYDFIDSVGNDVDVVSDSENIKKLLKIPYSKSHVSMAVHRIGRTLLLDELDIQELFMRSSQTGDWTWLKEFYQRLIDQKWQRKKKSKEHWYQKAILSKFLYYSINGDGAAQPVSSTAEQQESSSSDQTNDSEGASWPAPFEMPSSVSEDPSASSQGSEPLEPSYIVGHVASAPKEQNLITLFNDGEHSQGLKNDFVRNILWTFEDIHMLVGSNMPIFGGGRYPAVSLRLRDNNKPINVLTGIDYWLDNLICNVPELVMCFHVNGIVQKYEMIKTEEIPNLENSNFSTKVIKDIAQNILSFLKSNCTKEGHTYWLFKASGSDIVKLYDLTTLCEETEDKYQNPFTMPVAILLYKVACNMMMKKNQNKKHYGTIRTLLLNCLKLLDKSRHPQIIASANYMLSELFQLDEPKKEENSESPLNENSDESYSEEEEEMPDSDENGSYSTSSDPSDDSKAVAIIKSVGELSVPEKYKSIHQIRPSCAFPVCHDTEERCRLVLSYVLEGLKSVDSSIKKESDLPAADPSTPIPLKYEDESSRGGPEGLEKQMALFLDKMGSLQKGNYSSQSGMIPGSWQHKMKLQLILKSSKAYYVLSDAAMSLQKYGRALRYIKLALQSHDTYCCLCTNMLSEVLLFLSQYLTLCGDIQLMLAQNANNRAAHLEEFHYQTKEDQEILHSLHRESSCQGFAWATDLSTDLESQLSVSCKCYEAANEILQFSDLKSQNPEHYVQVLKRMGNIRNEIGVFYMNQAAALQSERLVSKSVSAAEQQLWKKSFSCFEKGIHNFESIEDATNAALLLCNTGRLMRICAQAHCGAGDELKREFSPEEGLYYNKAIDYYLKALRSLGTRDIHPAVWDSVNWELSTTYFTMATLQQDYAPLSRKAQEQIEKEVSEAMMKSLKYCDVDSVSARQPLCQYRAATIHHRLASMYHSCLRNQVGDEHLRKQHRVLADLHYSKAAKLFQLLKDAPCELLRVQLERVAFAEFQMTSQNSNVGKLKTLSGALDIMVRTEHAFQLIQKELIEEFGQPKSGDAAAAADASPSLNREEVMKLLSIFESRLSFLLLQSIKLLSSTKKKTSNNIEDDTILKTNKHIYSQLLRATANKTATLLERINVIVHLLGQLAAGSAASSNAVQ
UniProt O43432, sequence (O43432 whole entry, looked up): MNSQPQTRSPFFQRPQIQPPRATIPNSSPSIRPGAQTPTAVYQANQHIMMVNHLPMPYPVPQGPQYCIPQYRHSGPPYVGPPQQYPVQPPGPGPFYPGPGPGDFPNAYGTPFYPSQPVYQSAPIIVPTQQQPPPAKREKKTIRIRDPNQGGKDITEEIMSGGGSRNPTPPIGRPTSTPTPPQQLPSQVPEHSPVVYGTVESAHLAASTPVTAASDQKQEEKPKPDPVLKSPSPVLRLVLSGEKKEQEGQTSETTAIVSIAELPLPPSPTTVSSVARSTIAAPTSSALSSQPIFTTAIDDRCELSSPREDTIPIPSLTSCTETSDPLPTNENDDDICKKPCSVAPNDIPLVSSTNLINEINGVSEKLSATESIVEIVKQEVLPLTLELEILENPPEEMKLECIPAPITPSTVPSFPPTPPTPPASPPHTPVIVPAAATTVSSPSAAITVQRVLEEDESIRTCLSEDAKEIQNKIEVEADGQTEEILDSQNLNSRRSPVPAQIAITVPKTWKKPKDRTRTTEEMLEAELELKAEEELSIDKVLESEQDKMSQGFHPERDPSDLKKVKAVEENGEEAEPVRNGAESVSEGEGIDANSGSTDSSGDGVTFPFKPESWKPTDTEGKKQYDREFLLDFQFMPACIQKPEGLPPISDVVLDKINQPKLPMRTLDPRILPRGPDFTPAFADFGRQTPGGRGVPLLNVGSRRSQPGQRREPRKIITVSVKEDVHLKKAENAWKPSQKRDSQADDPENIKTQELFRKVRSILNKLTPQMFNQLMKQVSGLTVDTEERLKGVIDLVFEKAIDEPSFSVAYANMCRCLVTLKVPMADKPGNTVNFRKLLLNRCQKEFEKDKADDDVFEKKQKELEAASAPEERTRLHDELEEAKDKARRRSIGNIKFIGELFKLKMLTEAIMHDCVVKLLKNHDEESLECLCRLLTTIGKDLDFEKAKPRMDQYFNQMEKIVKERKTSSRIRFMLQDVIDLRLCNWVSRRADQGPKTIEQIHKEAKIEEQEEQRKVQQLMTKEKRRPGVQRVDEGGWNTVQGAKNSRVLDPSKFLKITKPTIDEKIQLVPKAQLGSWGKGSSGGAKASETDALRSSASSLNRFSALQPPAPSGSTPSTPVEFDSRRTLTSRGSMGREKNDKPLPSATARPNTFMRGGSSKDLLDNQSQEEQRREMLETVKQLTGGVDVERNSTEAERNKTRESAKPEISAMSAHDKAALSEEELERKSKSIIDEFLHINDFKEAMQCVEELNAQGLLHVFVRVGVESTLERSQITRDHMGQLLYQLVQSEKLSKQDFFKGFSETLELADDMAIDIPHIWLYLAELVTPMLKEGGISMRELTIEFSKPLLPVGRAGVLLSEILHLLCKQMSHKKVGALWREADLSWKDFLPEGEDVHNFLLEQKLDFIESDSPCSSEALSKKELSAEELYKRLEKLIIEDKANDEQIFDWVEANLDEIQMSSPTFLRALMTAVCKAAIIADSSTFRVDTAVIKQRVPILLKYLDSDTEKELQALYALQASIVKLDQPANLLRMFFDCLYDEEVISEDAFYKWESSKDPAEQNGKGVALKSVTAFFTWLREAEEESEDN

Target	log2 fold change (bafetinib)	log2 fold change [1]	log2 fold change (dasatinib)	log2 fold change [2]	log2 fold change [3]	log2 fold change (mubritinib)	log2 fold change [4]	log2 fold change [5]	log2 fold change (entinostat)	log2 fold change (vorinostat)	log2 fold change (citarinostat)	log2 fold change (silmitasertib)	log2 fold change [6]	log2 fold change [7]	log2 fold change (nilotinib)	log2 fold change [8]	log2 fold change [9]	log2 fold change (tipifarnib)	log2 fold change [10]	log2 fold change [11]
EDRF1 (UniProt Q3B7T1)	-0.04	-0.209	-0.157	-0.275	-0.114	0.045	-0.062	-0.044	-0.055	0.083	-0.044	-0.031	-0.057	-0.103						
EGLN1 (UniProt Q9GZT9)	-0.031	-0.018	-0.073	-0.01	0.017	-0.116	0.095	-0.043	-0.009	0.021	0.034	0.024	0.014	-0.178	0.066	-0.026	-0.036	0.016	-0.016	-0.029
DOCK8 (UniProt Q8NF50)	-0.076	-0.055	0.052	-0.14	-0.067	0.021	-0.088	0.461	0.079	0.031	0.064	0.254	-0.12	0.07	0.069	-0.057	-0.126		0.073	0.036
EIF4G3 isoform 3 (UniProt O43432)	-0.01		-0.006	-0.073	0.056	-0.005	0.012	-0.062	0.01		-0.114	0.146		-0.515 (active)	-0.043	-0.12	0.052	0.083	-0.092	-0.016
EIF2AK1 (UniProt Q9BQI3)	-0.162	0.171	-0.068	0.19	0	-0.025	-0.034	-0.023	0.129	-0.058		0	0.133					-0.035	0.018	0.001
EGR1 (UniProt P18146)	-0.257	0.141		-0.24	-0.106	-0.121	-0.029	0.345	0.091	-0.033		0.085	-0.109		-0.001	-0.352	-0.295	0.139	-0.346	0.066
DSN1 (UniProt Q9H410)	0.063		-0.242	0.041	0.059	-0.03	-0.026	-0.166	0.076		0.021	0.025	-0.032	-0.081	0.082	-0.217	0.104	0.027	-0.057	-0.037
DNAJC24 (UniProt Q6P3W2)	-0.079		0.053	-0.1	-0.201	0.06	0.023	0.011	0.055		0.102	0.052	-0.059	-0.169	0.019	-0.054	0.016	0.084		-0.129
EDEM2 (UniProt Q9BV94)	0.094	0	0.114	-0.046	0	-0.117	0.004	-0.054	-0.003	0.001		0.027	-0.029		-0.096	0.003	-0.011	0.15	-0.108	-0.039
